From PubChem BioAssay (EPA / NIEHS)
Inconclusive results are not listed. Calls of active or inactive are those of the source. How the source made its calls: active means hit-call score of the fitted dose curve at least 0.9, where 1 is the maximum; inconclusive means response in the unintended direction; inactive means score below 0.9.

assay: ACEA_ER_80hr: ACEA Biosciences xCELLigence Real-Time Cell Analysis on Estrogen Receptor Agonism for Proliferation (AID 2282667); details: T47D proliferation, impedance (xCELLigence), 80 h
Procedure: ACEA_ER is a cell-based, single-readout assay that uses T47D, a human breast cell line, with measurements taken at 80 hours after chemical dosing in a 96-well plate, although TO2 (mc0.srcf) used a 384-well plate. Differences in plate size can be ignored given data normalization.ACEA_ER_80hr is one of two assay component(s) measured or calculated from the ACEA_ER assay. It is designed to make measurements of real-time cell-growth kinetics, a form of growth reporter, as detected with electrical impedance signals by Real-Time Cell Electrode Sensor (RT-CES) technology.Data from the assay component ACEA_ER_80hr was analyzed into 1 assay endpoint. This assay endpoint, ACEA_ER_80hr_Positive, was analyzed in the positive analysis fitting direction relative to DMSO as the negative control and baseline of activity. Using a type of growth reporter, measures of the cells for gain-of-signal activity can be used to understand the signaling at the pathway-level as they relate to the gene ESR1. Furthermore, this assay endpoint can be referred to as a primary readout, because this assay has produced multiple assay endpoints where this one serves a signaling function. To generalize the intended target to other relatable targets, this assay endpoint is annotated to the nuclear receptor intended target family, where the subfamily is steroidal.
The xCELLigence system Multi-E-Plate stations were used to measure the time-dependent response to chemicals. Each compound was tested in an eight-point, 1:4 serial dilution series starting at a maximum final concentration of 100 uM. A maximum starting concentration of 0.5% DMSO was present in the 100 uM chemical samples and was diluted along with the test article dilution series. The screen was performed in biological duplicate using two separate, 96-well, E-Plates 96 for each dilution series (n = 2). Positive controls (MG132 and E2) and a negative control (assay media) were tested in quadruplicate on each testing plate. […] Reference compounds were tested with 8 concentrations with 1:5 serial dilutions. All screening was carried out by ACEA Biosciences, Inc. (San Diego, CA). T-47D cells purchased from ATCC were maintained in RPMI1640 media supplemented with 10% characterized fetal bovine serum (FBS). […] Cells were then detached and seeded in E-Plates 96 in assay medium. After overnight monitoring of growth once every hour, compounds were added to […] cells and remained in the medium until the end of the experiment. Cellular responses were then recorded once every 5 min for the first 5 h, and once every hour for an additional 100 h.

Structure (SMILES) | outcome | AC50
C=CCOC(=O)c1ccccc1C(=O)OCC=C | inactive | –
Cc1cc(=O)[nH]c(=S)[nH]1 | inactive | –
Cc1ccc(C(C)C)c(O)c1 | inactive | –
O=c1[nH]cc(F)c(=O)[nH]1 | inactive | –
CC1(C)NC(=O)NC1=O | inactive | –
CCOC(=O)CCC(=O)OCC | inactive | –
C[Si]1(C)O[Si](C)(C)O[Si](C)(C)O[Si](C)(C)O1 | inactive | –
COc1ccc(S(=O)(=O)N2C(=O)[C@@](c3ccccc3OC)(N3C[C@H](O)C[C@H]3C(=O)N(C)C)c3cc(Cl)ccc32)c(OC)c1 | inactive | –
CC(CO)OC(C)CO (stereo not given) (tested in a mixture with another compound) | inactive | –
Cc1ccc(N(C)C)cc1 | inactive | –
COc1ccc(C)cc1N | inactive | –
Cc1c(C(=O)O)c(O)cc2c1C(=O)c1c(O)c([C@@H]3O[C@H](CO)[C@@H](O)[C@H](O)[C@H]3O)c(O)c(O)c1C2=O | inactive | –
COc1cc(/C=C/C(=O)CC(=O)/C=C/c2ccc(O)c(OC)c2)ccc1O | inactive | –
CC=Cc1ccc(O)c(OC)c1 | inactive | –
Cc1nc(-c2ccc3c(c2)CCN(CCC2CCC(NC(=O)/C=C/c4ccc(F)cc4)CC2)CC3)no1 (stereo not given) | inactive | –
CCOC(=O)C(C)(C)Oc1ccc(Cl)cc1 | inactive | –
CC(=O)OC/C=C(\C)CCC=C(C)C | inactive | –
CC1=C(/C=C/C(C)=C/C=C/C(C)=C/CO)C(C)(C)CCC1 | inactive | –
Cc1ccccc1Cl | inactive | –
Oc1ccc2c(c1)OC[C@@H](N1CCC(O)(c3ccc(F)cc3)CC1)[C@H]2O | inactive | –

Structure (SMILES) | outcome | AC50
Cc1oc(-c2ccccc2)nc1CCOc1cccc2c1ccn2CCC(=O)O | inactive | –
O=C(O)CCCCC(=O)O | inactive | –
CC1(C)CC(N=C=O)CC(C)(CN=C=O)C1 (stereo not given) | inactive | –
Cc1nc(C)nc(N2C[C@@H](C)N(c3ccnc([C@@H](C)O)n3)[C@@H](C)C2)n1 | inactive | –
CCCCCCCC=O | inactive | –
NCCO | inactive | –
CCCCc1ccc2c(n1)[C@@H](c1ccc(OC)cc1C[C@H](C)C(=O)O)[C@H](C(=O)O)[C@H]2c1ccc2c(c1)OCO2 | inactive | –
c1cc(-c2ccncc2)ccn1 | inactive | –
C=CCc1ccc(O)c(OC)c1 | inactive | –
COc1cc(S(=O)(=O)O)c(C)cc1N=Nc1c(O)ccc2cc(S(=O)(=O)O)ccc12 | inactive | –
Oc1ccc2ccccc2c1N=Nc1ccccc1 | – | 6.47 µM (active)
FC(F)(F)C(F)(F)C(F)(F)C(F)(F)C(F)(F)C(F)(F)CCI | inactive | –
CCCCN(CCCC)CCCC | inactive | –
COCCOCCOC | inactive | –
C[C@]12C=CC(=O)C=C1CC[C@@H]1[C@@H]2C(=O)C[C@@]2(C)[C@H]1CC[C@]2(O)C(=O)CO | – | 14.8 µM (active)
CCCCCCCCCCO | – | 19.8 µM (active)
COc1cc(C=O)ccc1O | inactive | –
CCCCC(CC)COC(=O)CC(C(=O)OCC(CC)CCCC)S(=O)(=O)O (stereo not given) | inactive | –
Cc1ccc(C)c(O)c1C | inactive | –
Cc1cccc(Nc2cc(Cl)nc(SCC(=O)O)n2)c1C | inactive | –
